# Results as given in PubChem BioAssay.
# Calls of active or inactive are those of the source. Unless noted, the rule behind the calls is not given here.
# What was measured:
# [1] = tested on: Wnt5a (protein binding on small-molecule microarray); test: Wnt5a binders on small-molecule microarray, primary screen, biophysical, 635/667 nm fluorescence (AID 1142); conditions: 635 nm fluorescence, higher = more signal;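 note: fluorescence read at 667 nm with signal to noise per printed feature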
# [2] = cell viability in Huh7 cells, primary screen, cytotoxicity control for HCV replication inhibitor project, CellTiter-Glo luminescence, basal, 48 h (AID 1143); conditions: Huh7 HCV replicon, higher = more signal, called active from +8 up or from −8 down;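 note: Huh7 hepatoma cells carrying a hepatitis C replication reporter with no stimulus; test concentration not given here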
# [3] = P. aeruginosa biofilm formation inhibitors, primary screen, PAO1 strain, BacTiter-Glo luminescence, LB-PBS (AID 1144); conditions: 12 h, higher = more signal
# [4] = CREB reporter modulators without forskolin, primary screen, cell-based, PC12, CRE-LacZ reporter, unstimulated (AID 1145); conditions: no forskolin, luminescence, 4.5 h, higher = more signal, called active from +8 up or from −8 down
# [5] = CREB reporter modulators under forskolin, primary screen, cell-based, PC12, CRE-LacZ reporter, forskolin-stimulated (AID 1146); conditions: luminescence, 4.5 h, higher = more signal, called active from +8 up or from −8 down;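 note: PC12 cells with 6xCRE LacZ reporter stimulated by forskolin 10 µM; beta-galactosidase reporter signal reflecting CREB driven transcription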
# [6] = molecular target: Streptavidin (Streptomyces avidinii) (UniProt P22629); test: streptavidin binders on small-molecule microarray, primary screen, artefact control for SMM compound annotation, biophysical, 635/667 nm fluorescence (AID 1147); conditions: streptavidin binding, higher = more signal;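 note: signal reflects streptavidin binding to arrayed compounds as a control protein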
# [7] = small-molecule binders of probe aInhba, primary screen, biochemical, small-molecule microarray, 635/667 nm fluorescence (AID 1148); conditions: higher = more signal;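 note: score merges 667nm spot fluorescence with signal-to-noise for antibody binding to printed compounds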
# Torsin-1A (Homo sapiens) [8] = molecular target: Torsin-1A (Homo sapiens) (UniProt O14656); test: torsin A binders from cell lysate, primary screen, small-molecule microarray, wild-type, 635/667 nm (AID 1149); conditions: COS7 hTOR1A-WT lysate, 635 nm fluorescence, higher = more signal
# Torsin-1A (Homo sapiens) [9] = molecular target: Torsin-1A (Homo sapiens) (UniProt O14656); test: small-molecule binders of mutant TOR1A in lysate, primary screen, cell lysate, small-molecule microarray, COS7 lysate, 635/667 nm fluorescence (AID 1150); conditions: COS7 hTOR1A mutant lysate, 635 nm fluorescence, higher = more signal;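 note: score pools 667 nm emission and signal to noise measuring lysate protein binding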
# [10] = tested on: Sonic hedgehog protein (Shh); test: small-molecule binders of Shh protein, primary screen, biochemical, small-molecule microarray, 635/667 nm fluorescence (AID 1151); conditions: small-molecule microarray binding, 635 nm fluorescence; higher = more signal;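 note: Shh protein binding to compounds spotted on small-molecule microarray slides; score combines spot fluorescence intensity with signal-to-noise across triplicate slides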
# [11] = E. coli DRC41 culture turbidity changes, primary screen, E. coli filamentation inducer project, strain DRC41, OD650, 48 h (AID 1152);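 note: E. coli MC1000 strain DRC41 lacking acrAB efflux pump and sulA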; conditions: E. coli DRC41 (acrAB sulA), higher = more signal, called active from +8 up or from −8 down
# [12] = small-molecule binders of probe aLefty1, primary screen, biochemical, small-molecule microarray, 635/667 nm fluorescence (AID 1153); conditions: higher = more signal;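 note: score merges spot fluorescence with signal-to-noise ratio from the scanned slide images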
# [13] = PSAC antagonists in infected red cells, primary screen, cell-based, P. falciparum Indochina, OD700, 1 h (AID 1154); conditions: P. falciparum Indochina infected RBC osmotic lysis, higher = more signal, called active from +8 up or from −8 down
# [14] = PSAC antagonists in infected red cells, primary screen, cell-based, P. falciparum Indochina, OD700, 2 h (AID 1155);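 note: lysis reports solute entry through the parasite surface anion channel PSAC; channel blockers reduce lysis of infected cells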; conditions: P. falciparum Indochina infected erythrocytes, osmotic lysis OD700; higher = more signal, called active from +8 up or from −8 down
# [15] = osmotic lysis modulators in infected erythrocytes, primary screen, PSAC antagonist project, cell-based, P. falciparum Indochina, OD700, 3 h (AID 1156); conditions: higher = more signal, called active from +8 up or from −8 down
# [16] = PSAC antagonists in infected red cells, primary screen, cell-based, P. falciparum Indochina, OD700, 18 h (AID 1157); conditions: P. falciparum Indochina infected erythrocytes, osmotic lysis OD700, 18 h; higher = more signal, called active from +8 up or from −8 down
# [17] = modulators of S6 phosphorylation in cells, primary screen, cell-based, A549, cytoblot, luminescence, serum-stimulated (AID 1158); conditions: A549 phospho-S6 cytoblot, 5 h, higher = more signal;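 note: serum-stimulated A549 lung adenocarcinoma cells; signal is phosphorylated S6 detected by cytoblot immunostaining with HRP secondary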
# [18] = molecular target: NADPH oxidase 2 (Homo sapiens) (UniProt P04839); test: NOX2-dependent H2O2 signal modulators, primary screen, NOX inhibitor project, cell-based, HEK293-NOX2, PMA-stimulated, Amplex Red fluorescence (AID 1159); conditions: 45 min, higher = more signal, called active from +8 up or from −8 down; note: test concentration not given here
# [19] = molecular target: NADPH oxidase 4 (Homo sapiens) (UniProt Q9NPH5); test: NOX4-dependent H2O2 signal modulators, primary screen, NOX inhibitor project, cell-based, HEK293-NOX4, tetracycline-induced, Amplex Red fluorescence (AID 1160); conditions: 45 min, higher = more signal, called active from +8 up or from −8 down
# [20] = molecular target: NADPH oxidase 5 (Homo sapiens) (UniProt Q96PH1); test: NOX5-dependent H2O2 signal modulators, primary screen, NOX inhibitor project, cell-based, HEK293-NOX5, Amplex Red fluorescence (AID 1161); conditions: HEK293-NOX5, ionomycin, 45 min, higher = more signal
# NADPH oxidase 5 (Homo sapiens), sequence (Q96PH1 whole entry, looked up): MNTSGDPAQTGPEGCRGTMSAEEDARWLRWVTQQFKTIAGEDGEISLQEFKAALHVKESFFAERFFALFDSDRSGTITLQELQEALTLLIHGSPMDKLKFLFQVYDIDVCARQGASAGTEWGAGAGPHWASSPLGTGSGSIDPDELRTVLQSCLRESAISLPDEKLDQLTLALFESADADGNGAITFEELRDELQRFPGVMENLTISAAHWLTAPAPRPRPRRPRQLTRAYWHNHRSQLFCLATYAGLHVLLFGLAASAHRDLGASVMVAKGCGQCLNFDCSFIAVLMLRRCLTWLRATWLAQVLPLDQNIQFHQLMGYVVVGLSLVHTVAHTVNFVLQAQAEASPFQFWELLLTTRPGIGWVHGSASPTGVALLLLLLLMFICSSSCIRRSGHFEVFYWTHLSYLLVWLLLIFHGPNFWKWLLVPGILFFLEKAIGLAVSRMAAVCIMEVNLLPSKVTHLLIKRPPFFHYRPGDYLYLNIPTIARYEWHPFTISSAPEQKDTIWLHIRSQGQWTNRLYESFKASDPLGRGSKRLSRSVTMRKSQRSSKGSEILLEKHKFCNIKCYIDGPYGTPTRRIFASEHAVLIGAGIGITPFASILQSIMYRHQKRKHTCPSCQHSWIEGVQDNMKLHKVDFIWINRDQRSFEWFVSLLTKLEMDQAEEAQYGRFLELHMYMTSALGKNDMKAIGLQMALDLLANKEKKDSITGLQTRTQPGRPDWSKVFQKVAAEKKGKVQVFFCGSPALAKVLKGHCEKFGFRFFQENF
# NADPH oxidase 2 (Homo sapiens), sequence (P04839 whole entry, looked up): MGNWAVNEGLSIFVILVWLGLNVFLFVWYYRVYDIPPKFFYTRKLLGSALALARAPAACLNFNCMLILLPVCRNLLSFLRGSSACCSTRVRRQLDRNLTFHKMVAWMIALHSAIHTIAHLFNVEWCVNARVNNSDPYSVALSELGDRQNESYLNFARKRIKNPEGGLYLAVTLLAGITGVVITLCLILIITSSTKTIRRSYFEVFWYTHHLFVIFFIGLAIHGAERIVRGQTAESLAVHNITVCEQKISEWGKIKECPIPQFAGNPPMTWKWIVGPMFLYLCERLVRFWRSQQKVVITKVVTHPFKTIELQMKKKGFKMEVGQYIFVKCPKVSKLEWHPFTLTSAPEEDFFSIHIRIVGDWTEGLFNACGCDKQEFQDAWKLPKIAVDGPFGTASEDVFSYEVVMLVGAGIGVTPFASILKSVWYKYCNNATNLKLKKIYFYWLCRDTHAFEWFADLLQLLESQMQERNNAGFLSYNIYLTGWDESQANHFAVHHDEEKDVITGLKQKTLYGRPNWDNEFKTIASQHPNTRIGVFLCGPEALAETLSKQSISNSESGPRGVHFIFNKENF
# NADPH oxidase 4 (Homo sapiens), sequence (Q9NPH5 whole entry, looked up): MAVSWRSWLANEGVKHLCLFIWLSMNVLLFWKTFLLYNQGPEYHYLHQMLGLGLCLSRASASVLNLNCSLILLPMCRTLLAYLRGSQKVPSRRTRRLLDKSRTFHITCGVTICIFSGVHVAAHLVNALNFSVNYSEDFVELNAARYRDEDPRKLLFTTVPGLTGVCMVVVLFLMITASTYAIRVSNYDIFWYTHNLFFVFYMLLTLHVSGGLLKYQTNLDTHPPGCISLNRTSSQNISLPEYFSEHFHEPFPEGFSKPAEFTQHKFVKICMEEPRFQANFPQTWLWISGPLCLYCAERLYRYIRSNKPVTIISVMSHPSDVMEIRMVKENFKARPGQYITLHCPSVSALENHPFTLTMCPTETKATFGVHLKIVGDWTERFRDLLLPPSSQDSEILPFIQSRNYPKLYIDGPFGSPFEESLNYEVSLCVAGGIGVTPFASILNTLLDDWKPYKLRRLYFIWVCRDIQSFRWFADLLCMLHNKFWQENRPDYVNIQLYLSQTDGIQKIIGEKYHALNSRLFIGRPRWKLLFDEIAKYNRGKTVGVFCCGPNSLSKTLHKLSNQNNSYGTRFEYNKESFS
# Torsin-1A (Homo sapiens), sequence (O14656 whole entry, looked up): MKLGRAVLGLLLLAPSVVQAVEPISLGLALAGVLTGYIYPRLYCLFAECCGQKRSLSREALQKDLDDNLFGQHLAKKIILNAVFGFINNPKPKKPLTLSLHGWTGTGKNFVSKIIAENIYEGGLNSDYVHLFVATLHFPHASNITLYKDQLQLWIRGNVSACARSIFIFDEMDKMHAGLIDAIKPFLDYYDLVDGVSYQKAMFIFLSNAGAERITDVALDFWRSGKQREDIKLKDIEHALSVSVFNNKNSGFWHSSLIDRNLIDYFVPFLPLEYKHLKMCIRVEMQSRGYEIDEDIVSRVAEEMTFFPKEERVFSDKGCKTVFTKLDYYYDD
# Streptavidin (Streptomyces avidinii), sequence (P22629 whole entry, looked up): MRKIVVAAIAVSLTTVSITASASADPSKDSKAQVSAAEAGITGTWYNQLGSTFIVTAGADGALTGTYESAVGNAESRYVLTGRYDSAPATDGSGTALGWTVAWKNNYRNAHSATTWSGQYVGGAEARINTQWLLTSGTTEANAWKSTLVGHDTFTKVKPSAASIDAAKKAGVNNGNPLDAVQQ
SMILES,composite z-score [1],z-score [2],z-score [3],z-score [4],z-score [5],composite z-score [6],composite z-score [7],composite z-score (Torsin-1A (Homo sapiens) [8]),composite z-score (Torsin-1A (Homo sapiens) [9]),composite z-score [10],z-score [11],composite z-score [12],z-score [13],z-score [14],z-score [15],z-score [16],z-score [17],z-score [18],z-score [19],z-score [20]
CC(C)[C@@H](OCc1ccccc1)[C@H](C)C=NO[C@H](C)c1cn([C@@H]2COC[C@H]2O)nn1,0.31,-0.703 (inactive),1.28 (inactive),0.927 (inactive),-0.379 (inactive),0.0286,-0.0843,1.4,1.56,0.371,0.112 (inactive),-0.111,0.551 (inactive),-0.119 (inactive),-0.541 (inactive),0.172 (inactive),-0.995,0.542 (inactive),0.827 (inactive),0.704
C=C(C)C(=O)OC[C@H]1CN2[C@@H](CC[C@@H](C)[C@@H]2c2ccc(Br)cc2)C(=O)O1,-0.219,0.411 (inactive),-0.694 (inactive),-0.654 (inactive),-0.777 (inactive),0.0906,-0.154,0.334,0.0188,0.0827,-1.41 (inactive),-0.143,3.08 (inactive),-0.0269 (inactive),-0.691 (inactive),-0.196 (inactive),0.861,-1.81 (inactive),0.0898 (inactive),-1.61
O=C1[C@H]2[C@H]3[C@H](O)[C@H](O)CC(=NOC[C@@H](O)COCc4ccco4)[C@@H]3CC[C@H]2C(=O)N1C1CCCCC1,0.124,-0.234 (inactive),0.321 (inactive),3.23 (inactive),0.148 (inactive),-0.256,-0.195,3.38,1.25,1.94,0.38 (inactive),0.0616,7.07 (inactive),0.409 (inactive),0.347 (inactive),0.329 (inactive),-0.9,-0.0721 (inactive),0.721 (inactive),0.475
CC(C)(C)N1C(=O)[C@H]2[C@H]3[C@H](O)[C@H](O)CC(=NOC[C@@H](O)COCc4ccco4)[C@@H]3CC[C@H]2C1=O,0.0983,0.257 (inactive),-0.579 (inactive),1.06 (inactive),0.279 (inactive),-0.276,-0.101,0.334,0.275,-0.633,0.0978 (inactive),0.211,0.693 (inactive),-0.335 (inactive),-0.222 (inactive),-0.261 (inactive),-0.151,0.725 (inactive),-1.96 (inactive),-0.279
CCN1C(=O)[C@H]2[C@H]3[C@H](O)[C@H](O)CC(=NO[C@@H]4O[C@H](COC(C)=O)[C@@H](OC(C)=O)[C@H](OC(C)=O)[C@H]4OC(C)=O)[C@@H]3CC[C@H]2C1=O,0.352,0.772 (inactive),1.22 (inactive),-0.882 (inactive),0.171 (inactive),0.0251,-0.0221,0.331,0.0248,1.03,0.59 (inactive),0.227,0.202 (inactive),0.195 (inactive),-0.519 (inactive),0.319 (inactive),-0.639,0.357 (inactive),0.722 (inactive),-0.0344
